Each structure is given as a SMILES string. About 8,600 (12%) of roughly 69,000 compounds showed an effect of 50% or more. This is one part of a sample in which strong results are shown more often than they occur.

For this experiment, the system named is Plasmodium berghei. Briefly: Screen against P. berghei liver stage (PbLuc), transformed with Luciferase, at 10uM. In kind it is functional, HepG2. The conditions noted are these: tested at 10 uM.
For the compound `CN(C)C(=O)N1CCC(C(=O)NCCNc2ncccc2C#N)CC1`, the INHIBITION is 68.8%. For the compound `CN1CCc2nc(C3CCN(C(=O)CCC4CCCC4)CC3)ncc2C1`, the INHIBITION is 85.9%. Consider `CCCc1cc(C(=O)NCCC2=CCCCC2)[nH]n1`, for which the INHIBITION was -73.5%.

With `Cc1ccc(N2CCCC(Nc3nn4cc(C)nc4s3)C2)nn1` (stereo not drawn), the INHIBITION was -17.7%. Turning to `COCC1N(C(=O)c2ccc3c(c2)OCCCO3)C2CCC1(O)CC2` (stereo not drawn), the INHIBITION is on record as -35.3%. Consider `Cc1noc(C2CCC3(CCN(C(=O)c4cc(C5CC5)on4)CC3)O2)n1` (stereo not drawn), for which the INHIBITION was 7.53%.

On to `CCC(CO)N(Cc1ccsc1)Cc1c(C)nn(C)c1Cl` (stereo not drawn), for which the INHIBITION came out at 27.7%. Turning to `CCNc1ncc(C(=O)N(C)CCc2nc3cc(Cl)ccc3[nH]2)cn1`, the INHIBITION is 41.5%.

As to `Cn1cc(CN2CCC3(CCCN3Cc3cccnc3)CC2)cn1`, the INHIBITION amounted to 29%.

With `CC(C)C(=O)N1CCCC1C(=O)Nc1ccc(F)c(F)c1` (stereo not drawn), the INHIBITION is 21.7%. To `OCCN1CC2(CCN(CC3CC3)CC2)c2ccccc21` belongs 26%. To `OCc1csc(N2CCCC(CO)(Cc3cccc(Cl)c3)C2)n1` (stereo not drawn) belongs -14.9%; to `Cn1cccc1C(=O)N[C@@H]1CN(CC2CC2)[C@@H]2COC[C@@H]21`, 0.547%; to `COc1ccc(CCCC(=O)N2C[C@H](C3CC3)[C@@H](N(C)C)C2)cc1`, 6.28%. As for `O=C(c1ccccc1)N1C[C@H]2CCC[C@@]2(COCc2ccncc2)C1`, the INHIBITION stood at -4.88%. To `CCc1ccc(C(=O)N2CCC(Nc3ccc(C)nn3)CC2)o1` belongs 33.8%. On to `CCc1nc(CN2CCN(C(=O)Cc3c(C)noc3C)CC2)cs1`, for which the INHIBITION worked out at 50.4%. To `c1cncc(-c2noc(CNC3CCCN(c4cccnn4)C3)n2)c1` (stereo not drawn) belongs 8.66%; to `C[C@@H]1CN(C(=O)c2nc3sccn3c2-c2ncc[nH]2)C[C@H](C)O1`, 11.3%; to `Cc1cnc(-c2nc(NC3CC3)ncc2-c2cc(C)no2)cn1`, 8.72%. Consider `NC(=O)C(Cc1ccccc1)NS(=O)(=O)Cc1ccccc1F` (stereo not drawn), for which the INHIBITION is 50.5%.

For `Cc1cc(C(=O)N2CCc3c(CN(C)C)nn(C)c3C2)[nH]n1`, the INHIBITION is reported as 13.7%.

Turning to `CCc1nc(C2CCCN2CC(=O)Nc2cc(C)no2)no1` (stereo not drawn), the INHIBITION came to -14.7%. As for `O=C(NC1CCCN(c2ccccc2Cl)C1)c1ccc(=O)[nH]n1` (stereo not drawn), the INHIBITION was 28.7%. To `CN1CCCNC(=O)C12CCN(C(=O)c1ccc3[nH]cnc3c1)CC2` belongs 20.2%. Take `COc1cccc(C(O)CN2CCN(c3cccc(C)c3)CC2)c1` (stereo not drawn): the INHIBITION was determined as 16%. Take `O=C(CN1CCCC1c1nc2cc(F)ccc2[nH]1)NCc1ccccn1` (stereo not drawn): the INHIBITION is 50.1%.

`COc1ccccc1C(=O)NS(=O)(=O)c1cccc(C#N)c1`: the INHIBITION is listed as 25.1%. `O=C(c1cc[nH]n1)N1CC[C@@H]2CN(Cc3ccccc3)S(=O)(=O)[C@@H]2CC1`: the INHIBITION is -23.3%. On to `Clc1ccc(CN(CCN2CCOCC2)Cc2cccnc2)cc1Cl`, for which the INHIBITION is recorded as 8.12%. Turning to `CC(C)CN1Cc2c(C(=O)NC3CC3)ncn2-c2ccccc2S1(=O)=O`, the INHIBITION is 50.9%. As to `CN(C)CC(=O)N1CCC2(CCc3cc(-c4cccnc4)ccc32)CC1`, the INHIBITION was found to be 15.3%.

With `O=C(Cc1c[nH]c(=O)[nH]c1=O)N1CCCCC1CCc1cccc(O)c1` (stereo not drawn), the INHIBITION is given as 57.6%.

With `Cc1ccc(CC(=O)N2CCCCC2Cn2cccn2)cn1` (stereo not drawn), the INHIBITION was 30.3%.

As to `O=C(NCCNc1ncccn1)C1CCCC1`, the INHIBITION is 26.4%. In the case of `CN1C(=O)CC[C@@H]2[C@H]1CCN2S(=O)(=O)Cc1ccccc1`, the INHIBITION was 61.5%. To `CN(Cc1cnn(C)c1)C(=O)NCc1cc(Br)cs1` belongs 34.95%; to `N[C@H]1CN(S(=O)(=O)N2CCCC2)C[C@@H]1c1ccccc1`, 44.2%; to `CN(C)Cc1cncc2c1CCN(Cc1ccoc1)C2`, 24.9%.

As for `Cc1cnc(C(=O)N2CC[C@@H]3CN(c4ncccn4)CCO[C@@H]3C2)cn1`, the INHIBITION is recorded as 56.7%. Turning to `Cc1nc(CN2CCO[C@@H]3CN(C(=O)NC(C)C)CC[C@@H]3C2)cs1`, the INHIBITION is given as 36.4%. To `O=C1CSC(c2cccnc2)c2c(n(C3CCOCC3)[nH]c2=O)N1` (stereo not drawn) belongs 48.1%; to `O=C(Cc1ccsc1)N1C[C@@H]2OCCN(CC3CC3)[C@@H]2C1`, 31.4%. To `O=C1[C@@H]2CN(Cc3cc4ccccc4o3)C[C@]2(C(=O)O)CN1CC1CC1` belongs 79.8%; to `Cc1ccc(CCC(=O)N2CCCC(c3cc(C(N)=O)[nH]n3)C2)cc1` (stereo not drawn), 48.1%; to `CCNC(=O)N(C)C(c1ccccc1)c1ccccn1` (stereo not drawn), -16%. To `CC1CCCCN1c1nc2c(c(=O)[nH]1)CCN(Cc1ccccn1)C2` (stereo not drawn) belongs 36.7%. Regarding `CN(CCOc1cccc(CNC(=O)C2CC2)c1)C1CCOCC1`, the INHIBITION is on record as 29.2%. To `Cc1cc(=O)c2ccccc2n1CC1CCN(C(C)C)C1` (stereo not drawn) belongs 53.9%; to `O=C1OCCN1CC(=O)N1C[C@@H]2CC[C@H]1CN(C(=O)c1ccccc1)C2`, -12.6%; to `COC(=O)CCN1CCC(C(=O)c2cc(F)ccc2F)CC1`, 46.9%. For `O=C(c1cccnc1)N(CCO)Cc1cc(Br)ccc1F`, the INHIBITION turned out to be -5.1%. To `CCNC(=O)[C@@H]1C[C@@H](N)CN1C(=O)Cc1cc(C)ccc1C` belongs 11.2%; to `O=C(Nc1ncnc2c1CCC2)c1cccc(F)c1`, -44.2%. To `O=C1C(n2nnc(-c3ccsc3)n2)CCN1CC(F)(F)F` (stereo not drawn) belongs -35.9%. For `O=C(Cn1ccc2cc(Br)ccc21)NC[C@@H]1CCCN2CCCC[C@H]12`, the INHIBITION came to 58.3%. Turning to `CN(C)CCOCc1cncc2c1CCN(C(=O)c1cscn1)C2`, the INHIBITION is 49.4%. To `O=C(c1cc(-n2cccn2)ccn1)N1CCOc2ccc(F)cc21` belongs 23.3%. In the case of `Cn1c(CNCC2CCCN2c2cccnn2)nc2ccccc21` (stereo not drawn), the INHIBITION is given as -0.113%. `Cc1cccc(N2CCOCC3(C2)CN(c2ccoc2)C(=O)CO3)n1` (stereo not drawn): the INHIBITION is recorded as 32.5%. Regarding `Cc1cc(C)c(CNC(=O)N(C)Cc2ccoc2)c(=O)[nH]1`, the INHIBITION is 26.5%. On to `CCN(C(=O)Nc1cccnc1OC)C1CC1`, for which the INHIBITION is reported as 53.5%. With `Cc1nn(C)c2ncc(CN3CCN(Cc4ccco4)CC3)cc12`, the INHIBITION stood at 21.2%. As to `CN(C)S(=O)(=O)N1CCOC(c2cccc(-c3cncnc3)n2)C1` (stereo not drawn), the INHIBITION is 13%. To `CCN(C(=O)C1CC1)C(c1cccnc1)c1ccc2c(c1)CCO2` (stereo not drawn) belongs 21.8%; to `CCCn1cc(S(=O)(=O)N(C)Cc2nonc2C)c(C)n1`, 3.48%; to `CCN(C(=O)c1nc2c(s1)CCCN2C(C)=O)C(C)C`, 5.68%. For the compound `COc1ccccc1OCCN(C)Cc1c(C2CC2)[nH]c2ncccc12`, the INHIBITION is recorded as 10.7%.

The record behind these values is ChEMBL document CHEMBL4513216, “Probing the Open Global Health Chemical Diversity Library for Multistage-Active Starting Points for Next-Generation Antimalarials” (ACS Infect Dis, 2020).
